# Laboratory results reported in PMC11006913.
# Substitutions are numbered along the chain they refer to.
# Tests used:
# Test in all cases: PBM; 200 nM protein, PBS
# Settings in all cases: dsDNA, one strand shown
# HOXC9 [1] = target: HOXC9 (Homo sapiens, UniProt P31274 178-260, K195R)
# HOXC9 [2] = target: HOXC9 (Homo sapiens, UniProt P31274 178-260)
# HOXC9 [3] = target: HOXC9 (Homo sapiens, UniProt P31274 178-260, R193K)
# HOXC9 [4] = target: HOXC9 (Homo sapiens, UniProt P31274 178-260, R222W)
# Chain of HOXC9 (Homo sapiens, UniProt P31274 178-260, R222W) (P31274 178-260 R222W): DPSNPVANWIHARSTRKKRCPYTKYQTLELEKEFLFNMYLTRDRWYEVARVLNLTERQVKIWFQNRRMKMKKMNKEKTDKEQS
# VENTX [5] = target: T1, VENTX (Homo sapiens, UniProt O95231 78-163)
# T1 sequence: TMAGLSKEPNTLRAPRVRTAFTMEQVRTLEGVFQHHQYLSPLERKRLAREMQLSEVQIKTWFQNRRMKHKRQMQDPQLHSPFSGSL
# ALX4 = ALX4 (Homo sapiens, UniProt Q9H161 200-286)
# Chain of ALX4 (Q9H161 200-286): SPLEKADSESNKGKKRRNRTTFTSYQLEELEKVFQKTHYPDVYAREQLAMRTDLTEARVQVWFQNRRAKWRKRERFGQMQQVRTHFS
# HOXA2 [6] = target: HOXA2 (Homo sapiens, UniProt O43364 129-215, R185T)
# Chain of HOXA2 (Homo sapiens, UniProt O43364 129-215, R185T) (O43364 129-215 R185T): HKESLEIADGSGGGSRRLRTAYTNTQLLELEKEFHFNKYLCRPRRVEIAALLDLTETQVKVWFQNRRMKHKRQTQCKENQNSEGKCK
# HOXA2 [7] = target: HOXA2 (Homo sapiens, UniProt O43364 129-215)
# Chain of HOXA2 (Homo sapiens, UniProt O43364 129-215) (O43364 129-215): as the sequence (O43364 129-215 R185T) above, with T57R counted along it
# VENTX [8] = target: T2, VENTX (Homo sapiens, UniProt O95231 78-163, Y115F)
# T2 sequence: T1 sequence with Y38F
# HOXA7 [9] = target: HOXA7 (Homo sapiens, UniProt P31268 116-202)
# Chain of HOXA7 (Homo sapiens, UniProt P31268 116-202) (P31268 116-202): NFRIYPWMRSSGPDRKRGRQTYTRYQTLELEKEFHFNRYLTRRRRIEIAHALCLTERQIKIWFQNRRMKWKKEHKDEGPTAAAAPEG
# HOXA7 [10] = target: HOXA7 (Homo sapiens, UniProt P31268 116-202, W177C)
# Chain of HOXA7 (Homo sapiens, UniProt P31268 116-202, W177C) (P31268 116-202 W177C): as the sequence (P31268 116-202) above, with W62C counted along it
# MSX2 [11] = target: MSX2 (Homo sapiens, UniProt P35548 130-214, R199I)
# Chain of MSX2 (Homo sapiens, UniProt P35548 130-214, R199I) (P35548 130-214 R199I): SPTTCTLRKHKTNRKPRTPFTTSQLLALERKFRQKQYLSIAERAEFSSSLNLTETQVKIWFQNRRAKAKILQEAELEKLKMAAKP
# HOXA2 [12] = target: HOXA2 (Homo sapiens, UniProt O43364 129-215, R185K)
# Chain of HOXA2 (Homo sapiens, UniProt O43364 129-215, R185K) (O43364 129-215 R185K): as the sequence (O43364 129-215 R185T) above, with T57K counted along it
# MSX2 [13] = target: MSX2 (Homo sapiens, UniProt P35548 130-214)
# Chain of MSX2 (Homo sapiens, UniProt P35548 130-214) (P35548 130-214): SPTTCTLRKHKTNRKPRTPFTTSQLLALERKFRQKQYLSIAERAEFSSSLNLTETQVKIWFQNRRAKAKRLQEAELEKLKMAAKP
# MSX2 [14] = target: MSX2 (Homo sapiens, UniProt P35548 130-214, F161Y)
# Chain of MSX2 (Homo sapiens, UniProt P35548 130-214, F161Y) (P35548 130-214 F161Y): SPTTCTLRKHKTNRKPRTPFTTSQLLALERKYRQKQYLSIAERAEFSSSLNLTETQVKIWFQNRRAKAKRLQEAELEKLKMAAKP
# HOXA2 [15] = target: HOXA2 (Homo sapiens, UniProt O43364 129-215, Y150S)
# Chain of HOXA2 (Homo sapiens, UniProt O43364 129-215, Y150S) (O43364 129-215 Y150S): as the sequence (O43364 129-215 R185T) above, with Y22S, T57R counted along it
# HOXD13 [16] = target: HOXD13 (Homo sapiens, UniProt P35453 263-343, T313R)
# Chain of HOXD13 (Homo sapiens, UniProt P35453 263-343, T313R) (P35453 263-343 T313R): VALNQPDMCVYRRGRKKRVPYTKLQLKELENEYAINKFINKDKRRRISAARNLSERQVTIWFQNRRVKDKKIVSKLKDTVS
# HOXD13 [17] = target: HOXD13 (Homo sapiens, UniProt P35453 263-343)
# Chain of HOXD13 (Homo sapiens, UniProt P35453 263-343) (P35453 263-343): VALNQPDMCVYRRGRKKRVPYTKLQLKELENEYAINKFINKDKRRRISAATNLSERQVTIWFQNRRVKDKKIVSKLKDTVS
# PROP1 [18] = target: PROP1 (Homo sapiens, UniProt O75360 56-141)
# Chain of PROP1 (Homo sapiens, UniProt O75360 56-141) (O75360 56-141): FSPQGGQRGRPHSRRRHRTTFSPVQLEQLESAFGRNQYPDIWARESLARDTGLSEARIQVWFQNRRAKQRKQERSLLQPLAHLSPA
# PROP1 [19] = target: PROP1 (Homo sapiens, UniProt O75360 56-141, R99H)
# Chain of PROP1 (Homo sapiens, UniProt O75360 56-141, R99H) (O75360 56-141 R99H): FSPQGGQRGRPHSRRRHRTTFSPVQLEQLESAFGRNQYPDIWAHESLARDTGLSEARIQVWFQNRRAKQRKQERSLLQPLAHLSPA
# PROP1 [20] = target: PROP1 (Homo sapiens, UniProt O75360 56-141, F88S)
# Chain of PROP1 (Homo sapiens, UniProt O75360 56-141, F88S) (O75360 56-141 F88S): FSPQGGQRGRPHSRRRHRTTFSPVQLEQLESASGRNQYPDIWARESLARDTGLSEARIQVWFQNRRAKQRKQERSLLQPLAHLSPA
# Chain of HOXC9 (Homo sapiens, UniProt P31274 178-260) (P31274 178-260): as the sequence (P31274 178-260 R222W) above, with W45R counted along it
# Chain of HOXC9 (Homo sapiens, UniProt P31274 178-260, K195R) (P31274 178-260 K195R): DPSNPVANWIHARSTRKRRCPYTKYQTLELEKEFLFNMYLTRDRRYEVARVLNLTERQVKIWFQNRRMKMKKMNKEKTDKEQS
# Chain of HOXC9 (Homo sapiens, UniProt P31274 178-260, R193K) (P31274 178-260 R193K): as the sequence (P31274 178-260 R222W) above, with R16K, W45R counted along it
sequence,measurement,setting,value
CACCATTA,binding signal,HOXC9 [1],"11.9 upbm affinity estimate (log intensity, higher = more binding, comparable within an allelic series)"
same,binding signal,HOXC9 [2],"11.9 upbm affinity estimate (log intensity, higher = more binding, comparable within an allelic series)"
same,binding signal,HOXC9 [3],"11.8 upbm affinity estimate (log intensity, higher = more binding, comparable within an allelic series)"
same,binding signal,HOXC9 [4],"10.6 upbm affinity estimate (log intensity, higher = more binding, comparable within an allelic series)"
CGACTTAA,binding signal,VENTX [5],"10.1 upbm affinity estimate (log intensity, higher = more binding, comparable within an allelic series)"
same,binding signal,ALX4,"10.3 upbm affinity estimate (log intensity, higher = more binding, comparable within an allelic series)"
ATAATAAC,binding signal,HOXC9 [1],"12 upbm affinity estimate (log intensity, higher = more binding, comparable within an allelic series)"
same,binding signal,HOXC9 [2],"12 upbm affinity estimate (log intensity, higher = more binding, comparable within an allelic series)"
same,binding signal,HOXC9 [3],"12 upbm affinity estimate (log intensity, higher = more binding, comparable within an allelic series)"
same,binding signal,HOXC9 [4],"10.7 upbm affinity estimate (log intensity, higher = more binding, comparable within an allelic series)"
ACGCCATA,binding signal,HOXC9 [1],"11 upbm affinity estimate (log intensity, higher = more binding, comparable within an allelic series)"
same,binding signal,HOXC9 [2],"10.9 upbm affinity estimate (log intensity, higher = more binding, comparable within an allelic series)"
same,binding signal,HOXC9 [3],"11 upbm affinity estimate (log intensity, higher = more binding, comparable within an allelic series)"
same,binding signal,HOXC9 [4],"10.2 upbm affinity estimate (log intensity, higher = more binding, comparable within an allelic series)"
AACCAAAT,binding signal,VENTX [5],"10 upbm affinity estimate (log intensity, higher = more binding, comparable within an allelic series)"
same,binding signal,HOXA2 [6],"9.12 upbm affinity estimate (log intensity, higher = more binding, comparable within an allelic series)"
same,binding signal,HOXA2 [7],"9.13 upbm affinity estimate (log intensity, higher = more binding, comparable within an allelic series)"
GGTGATAA,binding signal,VENTX [5],"10.3 upbm affinity estimate (log intensity, higher = more binding, comparable within an allelic series)"
ATCACCAT,binding signal,VENTX [5],"10.3 upbm affinity estimate (log intensity, higher = more binding, comparable within an allelic series)"
GATGATCA,binding signal,VENTX [5],"9.89 upbm affinity estimate (log intensity, higher = more binding, comparable within an allelic series)"
same,binding signal,VENTX [8],"9.51 upbm affinity estimate (log intensity, higher = more binding, comparable within an allelic series)"
CGTGATCA,binding signal,VENTX [5],"9.86 upbm affinity estimate (log intensity, higher = more binding, comparable within an allelic series)"
same,binding signal,VENTX [8],"9.57 upbm affinity estimate (log intensity, higher = more binding, comparable within an allelic series)"
AGCCCGGC,binding signal,HOXC9 [1],"9.63 upbm affinity estimate (log intensity, higher = more binding, comparable within an allelic series)"
same,binding signal,HOXC9 [2],"9.75 upbm affinity estimate (log intensity, higher = more binding, comparable within an allelic series)"
same,binding signal,HOXC9 [3],"9.64 upbm affinity estimate (log intensity, higher = more binding, comparable within an allelic series)"
same,binding signal,HOXC9 [4],"9.67 upbm affinity estimate (log intensity, higher = more binding, comparable within an allelic series)"
CGCGTTTA,binding signal,VENTX [5],"10.2 upbm affinity estimate (log intensity, higher = more binding, comparable within an allelic series)"
CACGTTTA,binding signal,VENTX [5],"10.1 upbm affinity estimate (log intensity, higher = more binding, comparable within an allelic series)"
AAAATGCT,binding signal,VENTX [5],"9.84 upbm affinity estimate (log intensity, higher = more binding, comparable within an allelic series)"
CCTCTGGA,binding signal,HOXC9 [1],"9.66 upbm affinity estimate (log intensity, higher = more binding, comparable within an allelic series)"
same,binding signal,HOXC9 [2],"9.58 upbm affinity estimate (log intensity, higher = more binding, comparable within an allelic series)"
same,binding signal,HOXC9 [3],"9.64 upbm affinity estimate (log intensity, higher = more binding, comparable within an allelic series)"
same,binding signal,HOXC9 [4],"9.74 upbm affinity estimate (log intensity, higher = more binding, comparable within an allelic series)"
CGATAACC,binding signal,VENTX [5],"9.81 upbm affinity estimate (log intensity, higher = more binding, comparable within an allelic series)"
CCGCTTCG,binding signal,HOXA7 [9],"8.43 upbm affinity estimate (log intensity, higher = more binding, comparable within an allelic series)"
same,binding signal,HOXA7 [10],"8.41 upbm affinity estimate (log intensity, higher = more binding, comparable within an allelic series)"
GACCCTGC,binding signal,HOXA7 [9],"8.54 upbm affinity estimate (log intensity, higher = more binding, comparable within an allelic series)"
same,binding signal,HOXA2 [6],"7.03 upbm affinity estimate (log intensity, higher = more binding, comparable within an allelic series)"
same,binding signal,MSX2 [11],"9.48 upbm affinity estimate (log intensity, higher = more binding, comparable within an allelic series)"
same,binding signal,HOXA2 [12],"10.3 upbm affinity estimate (log intensity, higher = more binding, comparable within an allelic series)"
same,binding signal,MSX2 [13],"9.31 upbm affinity estimate (log intensity, higher = more binding, comparable within an allelic series)"
same,binding signal,MSX2 [14],"9.36 upbm affinity estimate (log intensity, higher = more binding, comparable within an allelic series)"
same,binding signal,HOXA2 [15],"10.5 upbm affinity estimate (log intensity, higher = more binding, comparable within an allelic series)"
same,binding signal,HOXA7 [10],"8.43 upbm affinity estimate (log intensity, higher = more binding, comparable within an allelic series)"
same,binding signal,HOXA2 [7],"6.79 upbm affinity estimate (log intensity, higher = more binding, comparable within an allelic series)"
CCTTCGAC,binding signal,HOXA7 [9],"8.4 upbm affinity estimate (log intensity, higher = more binding, comparable within an allelic series)"
same,binding signal,HOXA7 [10],"8.45 upbm affinity estimate (log intensity, higher = more binding, comparable within an allelic series)"
CATTTTAA,binding signal,HOXA7 [9],"9.97 upbm affinity estimate (log intensity, higher = more binding, comparable within an allelic series)"
same,binding signal,HOXA7 [10],"8.79 upbm affinity estimate (log intensity, higher = more binding, comparable within an allelic series)"
ATTACCAC,binding signal,HOXA7 [9],"10.4 upbm affinity estimate (log intensity, higher = more binding, comparable within an allelic series)"
same,binding signal,HOXD13 [16],"10.1 upbm affinity estimate (log intensity, higher = more binding, comparable within an allelic series)"
same,binding signal,HOXD13 [17],"10.7 upbm affinity estimate (log intensity, higher = more binding, comparable within an allelic series)"
same,binding signal,HOXA7 [10],"8.73 upbm affinity estimate (log intensity, higher = more binding, comparable within an allelic series)"
GTATTTAA,binding signal,HOXA7 [9],"10.1 upbm affinity estimate (log intensity, higher = more binding, comparable within an allelic series)"
same,binding signal,PROP1 [18],"9.2 upbm affinity estimate (log intensity, higher = more binding, comparable within an allelic series)"
same,binding signal,PROP1 [19],"8.79 upbm affinity estimate (log intensity, higher = more binding, comparable within an allelic series)"
same,binding signal,PROP1 [20],"7.52 upbm affinity estimate (log intensity, higher = more binding, comparable within an allelic series)"
same,binding signal,HOXA7 [10],"8.94 upbm affinity estimate (log intensity, higher = more binding, comparable within an allelic series)"
GACGCTGC,binding signal,HOXA7 [9],"8.24 upbm affinity estimate (log intensity, higher = more binding, comparable within an allelic series)"
same,binding signal,HOXA2 [6],"6.99 upbm affinity estimate (log intensity, higher = more binding, comparable within an allelic series)"
same,binding signal,HOXA2 [12],"10.4 upbm affinity estimate (log intensity, higher = more binding, comparable within an allelic series)"
same,binding signal,HOXA2 [15],"10.4 upbm affinity estimate (log intensity, higher = more binding, comparable within an allelic series)"
same,binding signal,HOXA7 [10],"8.35 upbm affinity estimate (log intensity, higher = more binding, comparable within an allelic series)"
same,binding signal,HOXA2 [7],"7.11 upbm affinity estimate (log intensity, higher = more binding, comparable within an allelic series)"
CGGTGTCC,binding signal,HOXA7 [9],"8.41 upbm affinity estimate (log intensity, higher = more binding, comparable within an allelic series)"
same,binding signal,MSX2 [11],"9.36 upbm affinity estimate (log intensity, higher = more binding, comparable within an allelic series)"
same,binding signal,MSX2 [13],"9.29 upbm affinity estimate (log intensity, higher = more binding, comparable within an allelic series)"
same,binding signal,MSX2 [14],"9.3 upbm affinity estimate (log intensity, higher = more binding, comparable within an allelic series)"
same,binding signal,HOXA7 [10],"8.4 upbm affinity estimate (log intensity, higher = more binding, comparable within an allelic series)"
ACCTAATC,binding signal,HOXA7 [9],"9.7 upbm affinity estimate (log intensity, higher = more binding, comparable within an allelic series)"
same,binding signal,HOXA7 [10],"8.88 upbm affinity estimate (log intensity, higher = more binding, comparable within an allelic series)"
CGTTTATC,binding signal,HOXA7 [9],"9.65 upbm affinity estimate (log intensity, higher = more binding, comparable within an allelic series)"
same,binding signal,PROP1 [18],"8.39 upbm affinity estimate (log intensity, higher = more binding, comparable within an allelic series)"
same,binding signal,PROP1 [19],"7.9 upbm affinity estimate (log intensity, higher = more binding, comparable within an allelic series)"
same,binding signal,PROP1 [20],"7.41 upbm affinity estimate (log intensity, higher = more binding, comparable within an allelic series)"
same,binding signal,HOXA7 [10],"8.89 upbm affinity estimate (log intensity, higher = more binding, comparable within an allelic series)"
